Source: PubChem BioAssay (NCATS)
Inconclusive results are not listed. Where a call stands in place of a potency, no number is given. The source made the active and inactive calls. The call rests on the fitted dose curve; in most records, active means well fitted curve in the direction sought with a large enough effect; inconclusive means small, poorly fitted or top-dose-only effect, or another doubt; inactive means no such curve, though single readings can be large; an effect the other way counts as inactive or inconclusive.

Columns and labels:
[1] = qHTS of pediatric cancer cell lines to identify multiple opportunities for drug repurposing: Primary screen for SK-N-SH cells (AID 1347098); further: nearly all actives have a fitted effect of over 65% in size; further: potency means the concentration at half of the fitted maximal effect
Outline: (§1)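 Cells (500-1,000/well) rested 5 h, then received compounds for 48 h; metabolically active cells were measured by CellTiter-Glo luminescence. Final concentrations spanned up to 46 µM (MIPE, 11-point) or 0.59 nM-46 µM (NPC, 8-point) in primary screens, 11-point in follow-ups.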

[2] = qHTS of pediatric cancer cell lines to identify multiple opportunities for drug repurposing: Primary screen for NB1643 cells (AID 1347099); further: nearly all actives have a fitted effect of over 50% in size; further: potency means the concentration at half of the fitted maximal effect
Outline: (§2)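 ATP-based luminescence (CellTiter-Glo) quantifies viability after a 48-hour exposure. Compounds are dosed across 8 or 11 final concentrations; DMSO and 2.3 µM bortezomib serve as controls.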

[3] = qHTS of pediatric cancer cell lines to identify multiple opportunities for drug repurposing: Primary screen for LAN-5 cells (AID 1347100); further: potency means the concentration at half of the fitted maximal effect
Outline: as §1

[4] = qHTS of pediatric cancer cell lines to identify multiple opportunities for drug repurposing: Primary screen for BT-12 cells (AID 1347101); further: nearly all actives have a fitted effect of over 25% in size; further: potency means the concentration at half of the fitted maximal effect
Outline: as §1

[5] = qHTS of pediatric cancer cell lines to identify multiple opportunities for drug repurposing: Primary screen for Rh18 cells (AID 1347102); further: nearly all actives have a fitted effect of over 65% in size
Outline: as §1

[6] = qHTS of pediatric cancer cell lines to identify multiple opportunities for drug repurposing: Primary screen for RD cells (AID 1347104); further: nearly all actives have a fitted effect of over 55% in size; further: potency means the concentration at half of the fitted maximal effect
Outline: as §2

[7] = qHTS of pediatric cancer cell lines to identify multiple opportunities for drug repurposing: Primary screen for MG 63 (6-TG R) cells (AID 1347105); further: nearly all actives have a fitted effect of over 50% in size; further: potency means the concentration at half of the fitted maximal effect
Outline: as §2

[8] = qHTS of pediatric cancer cell lines to identify multiple opportunities for drug repurposing: Primary screen for control Hh wild type fibroblast cells (AID 1347106);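 further: series mostly up to about 46 µM; a drop in luminescence marks cytotoxicity and a rise apparent proliferation; nearly all actives have a fitted effect of over 55% in size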
Outline: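 Viability after 48 h compound treatment at 37C, 500-1,000 cells/well, read as ATP luminescence with CellTiter-Glo. Primary screens used 11-point (MIPE, 0.78 nM-46 µM) or 8-point (NPC, 0.59 nM-46 µM) final concentrations; follow-up screens used 11-point dilutions.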

[9] = qHTS of pediatric cancer cell lines to identify multiple opportunities for drug repurposing: Primary screen for Rh30 cells (AID 1347107); further: series mostly up to about 46 µM; nearly all actives have a fitted effect of over 75% in size
Outline: as §1

[10] = qHTS of pediatric cancer cell lines to identify multiple opportunities for drug repurposing: Primary screen for Rh41 cells (AID 1347108); further: nearly all actives have a fitted effect of over 70% in size; further: potency means the concentration at half of the fitted maximal effect
Outline: as §2

[11] = qHTS of pediatric cancer cell lines to identify multiple opportunities for drug repurposing: Confirmatory screen for A673 cells (AID 1347110);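 further: cells exposed to compound for 48 h before the viability read; nearly all actives have a fitted effect of over 65% in size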; further: potency means the concentration at half of the fitted maximal effect
Outline: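 Forty-eight-hour viability assay. Follow-up compounds ran at 11-point dilutions; positive control bortezomib at 2.3 uM final, neutral control DMSO.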

[12] = qHTS of pediatric cancer cell lines to identify multiple opportunities for drug repurposing: Confirmatory screen for SK-N-MC cells (AID 1347111);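 further: cells exposed to compound for 48 h before the readout; nearly all actives have a fitted effect of over 70% in size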; further: potency means the concentration at half of the fitted maximal effect
Outline: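 Seed 500-1,000 cells/well; rest 5 h at 37 degrees C. Pin-transfer compounds, 11-point titration. Incubate 48 h. Add CellTiter-Glo, 15 min RT, read luminescence.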

[13] = qHTS of pediatric cancer cell lines to identify multiple opportunities for drug repurposing: Confirmatory screen for LAN-5 cells (AID 1347113); further: nearly all actives have a fitted effect of over 65% in size; further: potency means the concentration at half of the fitted maximal effect
Outline: as §1

[14] = qHTS of pediatric cancer cell lines to identify multiple opportunities for drug repurposing: Confirmatory screen for NB-EBc1 cells (AID 1347115);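 further: cells exposed to compound for 48 h before the viability read; nearly all actives have a fitted effect of over 45% in size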; further: potency means the concentration at half of the fitted maximal effect
Outline: as §1

[15] = qHTS of pediatric cancer cell lines to identify multiple opportunities for drug repurposing: Confirmatory screen for BT-37 cells (AID 1347117); further: nearly all actives have a fitted effect of over 55% in size; further: potency means the concentration at half of the fitted maximal effect
Outline: as §1

[16] = qHTS of pediatric cancer cell lines to identify multiple opportunities for drug repurposing: Confirmatory screen for TC32 cells (AID 1347118); further: potency means the concentration at half of the fitted maximal effect
Outline: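 Luminescent ATP read-out (CellTiter-Glo) of metabolically active TC32 cells after 48 h exposure. Concentration-response curves came from 11-point (MIPE, 0.78 nM–46 µM) or 8-point (NPC, 0.59 nM–46 µM) primary titrations; follow-up used 11 points.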

[17] = qHTS of pediatric cancer cell lines to identify multiple opportunities for drug repurposing: Confirmatory screen for MG 63 (6-TG R) cells (AID 1347119); further: nearly all actives have a fitted effect of over 55% in size; further: potency means the concentration at half of the fitted maximal effect
Outline: as §1

[18] = qHTS of pediatric cancer cell lines to identify multiple opportunities for drug repurposing: Primary screen for OHS-50 cells (AID 1347103); further: nearly all actives have a fitted effect of over 40% in size; further: potency means the concentration at half of the fitted maximal effect
Outline: as §1

[19] = qHTS of pediatric cancer cell lines to identify multiple opportunities for drug repurposing: Confirmatory screen for BT-12 cells (AID 1347112); further: nearly all actives have a fitted effect of over 55% in size; further: potency means the concentration at half of the fitted maximal effect
Outline: as §1

[20] = qHTS of pediatric cancer cell lines to identify multiple opportunities for drug repurposing: Confirmatory screen for DAOY cells (AID 1347114); further: nearly all actives have a fitted effect of over 65% in size; further: potency means the concentration at half of the fitted maximal effect
Outline: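 Viability measured as metabolically active cells via CellTiter-Glo luminescence following 48 hours of compound exposure, 11-point dilutions in confirmatory testing. 500-1,000 cells/well plated 5 hours before dosing; controls were DMSO and 2.3 µM bortezomib.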

SMILES	Potency [1]	Potency [2]	Potency [3]	Potency [4]	Potency [5]	Potency [6]	Potency [7]	Potency [8]	Potency [9]	Potency [10]	Potency [11]	Potency [12]	Potency [13]	Potency [14]	Potency [15]	Potency [16]	Potency [17]	Potency [18]	Potency [19]	Potency [20]
CCC1(c2cnc[nH]2)Cc2ccccc2C1	inactive	inactive	inactive	inactive	inactive	inactive	inactive	inactive	inactive	inactive	inactive	3290 nM (active)	inactive	20800 nM (active)	10400 nM (active)	4140 nM (active)	14700 nM (active)			
C=CCOc1cc(Cl)ccc1C(=O)NCCN(CC)CC	inactive	inactive	inactive	inactive	inactive	inactive	inactive	inactive	inactive											
CCC(=O)O[C@]1(C(=O)COC)[C@@H](C)C[C@H]2[C@@H]3CCC4=CC(=O)C=C[C@]4(C)C3(F)[C@@H](O)C[C@@]21C (stereo partly specified)	inactive	inactive	inactive	inactive		inactive	inactive	inactive	inactive	inactive	inactive	inactive		inactive	inactive	inactive	26100 nM (active)	inactive	inactive	inactive
CCC(=O)Oc1ccc2c(c1)CC[C@@H]1[C@@H]2CC[C@@]2(C)[C@H]1C[C@@H](OC(=O)CC)[C@@H]2OC(=O)CC	inactive	inactive	inactive	inactive	inactive	inactive	inactive	inactive	inactive	inactive										
CCOC(=O)N1CCC(Nc2ccc(Cl)cc2N)CC1	19400 nM (active)	8410 nM (active)	2660 nM (active)	4900 nM (active)		inactive	inactive		inactive											
OCCOCCN1CCN(C(c2ccccc2)c2ccc(Cl)cc2)CC1 (stereo unspecified)	inactive	inactive	inactive	inactive	inactive	inactive	inactive	inactive	inactive	inactive										
CC(=O)Nc1ccc(S(=O)(=O)Nc2cc(C)on2)cc1	inactive	inactive	inactive	inactive			inactive	inactive	inactive	inactive								inactive		
CC(C)OC(=O)c1cc2c(OCC(O)CNC(C)(C)C)cccc2[nH]1 (stereo unspecified)	inactive	inactive	inactive	inactive	inactive		inactive	inactive	inactive											
CCCCCCn1c(=O)c2c(ncn2C)n(C)c1=O	inactive	inactive	inactive	inactive	inactive	inactive		inactive	inactive	inactive										
CC(C)C(=O)OCc1cccc(OC(=O)[C@@H]2N3C(=O)[C@@H](NC(=O)Cc4ccccc4)[C@H]3SC2(C)C)c1	inactive	inactive	inactive	inactive	inactive	inactive	inactive	inactive	inactive	inactive										
CCN1CCN(c2cc(-c3ccc(F)cc3)c3c(n2)CCCCCC3)CC1	inactive	inactive	inactive	inactive	inactive	inactive	inactive	inactive	inactive	inactive										
CCOc1c(N2CCOCC2)cnn(C)c1=O	inactive	inactive	inactive	inactive		inactive	inactive	inactive	inactive	inactive								inactive		
Cc1ccc(C(=O)Oc2ccc(C(O)CNC(C)(C)C)cc2OC(=O)c2ccc(C)cc2)cc1 (stereo unspecified)	inactive	1 nM (active)	inactive	6170 nM (active)	inactive		inactive	inactive	inactive	inactive	92.8 nM (active)	11700 nM (active)		inactive	inactive	5220 nM (active)	inactive		inactive	
COc1cc2c(cc1OC)C(=O)CC2	inactive	inactive	inactive	inactive	inactive	inactive	inactive	inactive	inactive	inactive										
C[N+](C)(CCOc1ccccc1)Cc1cccs1	inactive	inactive	inactive	inactive	inactive	inactive	inactive	inactive	inactive	inactive										
CC(=O)N[C@@H](CCC(N)=O)C(=O)O	inactive	inactive	inactive	inactive		inactive	inactive	inactive	inactive	inactive								inactive		
COC(=O)c1c(Cl)c(Cl)c(C(=O)OC)c(Cl)c1Cl	inactive	inactive	inactive	inactive		inactive	inactive	inactive	inactive	inactive								inactive		
Cc1ccc(Cl)c(OCC(O)CNC(C)(C)C)c1 (stereo unspecified)	inactive	inactive	inactive	inactive	inactive		inactive	inactive	inactive	inactive										
CN(C)CCCOC1(Cc2ccccc2)CCCCCC1	inactive	inactive	inactive	inactive	inactive	inactive	inactive	inactive	inactive	inactive										
CC(C)(C)CC(=O)OCC(=O)[C@@]1(O)CC[C@H]2[C@@H]3CCC4=CC(=O)C=C[C@]4(C)[C@H]3[C@@H](O)C[C@@]21C	inactive	inactive	inactive	inactive	inactive	inactive	inactive	inactive	inactive	inactive	2330 nM (active)	inactive		inactive	inactive	inactive	inactive		inactive	
c1ccc2c(c1)CCc1ccccc1N2	inactive	inactive	inactive	inactive		inactive	inactive	inactive	inactive	inactive										

SMILES	Potency [1]	Potency [2]	Potency [3]	Potency [4]	Potency [5]	Potency [6]	Potency [7]	Potency [8]	Potency [9]	Potency [10]	Potency [11]	Potency [12]	Potency [13]	Potency [14]	Potency [15]	Potency [16]	Potency [17]	Potency [18]	Potency [19]	Potency [20]
CN1CCN(N)CC1	inactive	inactive	inactive	inactive		inactive	inactive	inactive	inactive	inactive								inactive		
CC[C@@]1(O)C(=O)OCc2c1cc1n(c2=O)Cc2c-1nc1ccccc1c2/C=N/OC(C)(C)C	194 nM (active)	53.1 nM (active)	21.1 nM (active)	246 nM (active)		668 nM (active)	26.6 nM (active)	inactive		944 nM (active)	11.7 nM (active)	5.2 nM (active)	14.7 nM (active)	5.2 nM (active)	9.3 nM (active)	5.2 nM (active)	18.5 nM (active)	34.7 nM (active)	1040 nM (active)	
O=C1Nc2cc(Cl)ccc2Oc2ccccc21	inactive	inactive	inactive	inactive		inactive	inactive	inactive	inactive	inactive										
N[C@@H](Cc1cc(I)c(O)c(I)c1)C(=O)O	inactive	inactive	inactive	inactive		inactive	inactive	inactive	inactive	inactive								inactive		
O=C(OCCN1CCOCC1)c1cccnc1Nc1cccc(C(F)(F)F)c1	inactive	inactive	inactive	inactive	inactive	inactive	inactive	inactive	inactive	inactive										
CCCC(=O)OCOC(=O)C1=C(C)NC(C)=C(C(=O)OC)C1c1cccc(Cl)c1Cl (stereo unspecified)	inactive	inactive	inactive	inactive	inactive	inactive	inactive	inactive	inactive	inactive										
O=C(O)/C=C(\CC(=O)O)C(=O)O	inactive	inactive	inactive	inactive		inactive	inactive	inactive	inactive	inactive								inactive		
COc1ccc(OC(=O)N(CC(=O)O)Cc2ccc(OCCc3nc(-c4ccccc4)oc3C)cc2)cc1	inactive	inactive	inactive	inactive		inactive	inactive	inactive	inactive	inactive								inactive		
OCc1cccnc1	inactive	inactive	inactive	inactive		inactive	inactive	inactive	inactive									inactive		
CCCCNc1ccc(C(=O)OCCN(CC)CC)cc1	inactive	inactive	inactive	inactive			inactive	inactive	inactive	inactive								inactive		
O=C1c2ccccc2CCc2ccccc21	inactive	inactive	inactive	inactive		inactive	inactive	inactive	inactive	inactive								inactive		
CC[N+]1(CC)CCC(=C(c2ccccc2)c2ccccc2)C1C (stereo unspecified)	inactive	inactive	inactive		inactive	inactive	inactive	inactive	inactive											
CC(C)=CCC/C(C)=C/CC/C(C)=C/C(=O)OCC(=O)[C@@]1(O)CC[C@H]2[C@@H]3CCC4=CC(=O)C=C[C@]4(C)[C@H]3[C@@H](O)C[C@@]21C	inactive	inactive	13300 nM (active)		inactive	inactive	inactive		inactive	inactive		18500 nM (active)		inactive						20800 nM (active)
COc1cc2nc(Cl)nc(N)c2cc1OC	inactive	inactive	inactive		inactive	inactive	inactive	inactive	inactive	inactive								inactive		
O=C1CCCc2c(O)cccc21	inactive	inactive	inactive		inactive	inactive	inactive	inactive	inactive	inactive								inactive		
CC(=O)OC/C=C(C)/C=C/C=C(C)/C=C/C1=C(C)CCCC1(C)C	inactive	inactive	inactive		inactive	inactive	inactive	inactive	inactive									inactive		
O=C(CCC1CCN(Cc2ccccc2)CC1)c1ccc2c(c1)NCCCC2	30700 nM (active)	inactive	inactive				inactive	inactive	inactive											
Nc1nc(=O)n([C@@H]2O[C@H](CO)[C@@H](O)[C@@H]2F)cc1I	inactive	inactive	inactive		inactive	inactive	inactive	inactive	inactive	inactive										
CCOC(=O)c1ccc(OCCN2C[C@H](O)[C@@H](O)[C@H](O)[C@H]2CO)cc1	inactive	inactive		inactive	inactive	inactive	inactive	inactive	inactive	inactive								inactive		
C[N+]1(C)CCC(OC(=O)C(O)(c2ccccc2)C2CCCC2)C1 (stereo unspecified)	inactive	inactive	inactive			inactive	inactive	inactive	inactive	inactive								inactive		
CC(C)C[C@@H]1[C@H](c2ccccc2)OC(=O)N1CCCN1CCCCCC1	inactive	inactive	inactive		inactive		inactive	inactive	inactive											
